In PubChem BioAssay AID1508622 (National Center for Advancing Translational Sciences (NCATS), 2021):
Active and inactive are the calls of the source. Calls come from the whole dose curve; as a rule, active = well fitted activation curve with a large enough effect; inconclusive = small, poorly fitted or top-dose-only effect; inactive = no such curve, though single readings can be large or run the other way.

Experiment: Confirmatory qHTS for Identification of Small Molecule Activators of Huntingtin-Antisense Promoter Activity
Details: HEK293 HTT-AS promoter firefly luciferase reporter, 24 h; series mostly up to 57.5 µM; activity change, positive = activation: at the top concentration
Procedure, shortened: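 HEK293 luciferase reporter cells, 2,500/well, cultured 24 h, then exposed to compounds at up to 57.5 uM final for 24 h at 37C. Firefly luciferase luminescence read; normalized to vehicle (0%) and zero RLU (-100%).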
Potency is the fitted concentration of half-maximal effect.

Activity change, positive = activation, inactive:
COc1ccc(CCNC(=O)c2ccc3c(c2)CCN3S(=O)(=O)c2ccc(C)cc2)cc1 -11.2%, CC(C)OCc1cc(CN2CCN(c3ccccc3)CC2)c(O)c2ncccc12 -34.5%, COc1cccc(C(=O)Nc2ccc(S(=O)(=O)N(Cc3ccccc3)c3ccccc3)cc2)c1 -26.8%, CCc1ccc(NC(=O)c2ccc(F)c(S(=O)(=O)N3CCC4(CC3)OCCO4)c2)cc1 -82.6%, Cc1ccc(C(=O)Nc2nc(-c3nnn(-c4cccc(Cl)c4C)c3C)ns2)cc1C -64.7%, COc1ccc(C(=O)Nc2nc(-c3nnn(-c4ccc(F)cc4F)c3C)ns2)cc1 -24.9%, CN1CCCC(n2nc(Cc3ccc(Cl)cc3)c3ccccc3c2=O)CC1 (centres undefined) -9.68%, COc1cc(NS(=O)(=O)c2ccc(-c3cc(C)no3)cc2)cc(OC)c1 -94%, Cc1cc(N2CCC(C)CC2)nc2ccc(NC(=O)CCC(=O)N3CCN(c4cccc(C(F)(F)F)c4)CC3)cc12 -18.5%, COc1ccc(NC(=O)C(=O)c2cc(C)n(-c3ccc(C)cc3)c2C)cc1Cl -74.2%, CCc1cccc(C)c1NC(=O)COCc1cc(-c2ccc3c(c2)OCO3)on1 -92%, Cc1cccc(N2CCN(S(=O)(=O)c3ccc4c(c3)C(C(C)C)C(=O)N4)CC2)c1C (centres undefined) -93.9%, O=C(Cn1cc(S(=O)(=O)Cc2ccccc2F)c2ccccc21)Nc1ccc(F)c(Cl)c1 -56.5%, Cc1cccc(CS(=O)(=O)Cc2ccc(C(=O)NCc3ccc(Cl)cc3)o2)c1 -44.7%, Cc1ccccc1Cc1c(C)nc2c(-c3ccccc3)c(C)[nH]n2c1=O -38.5%, COc1ccccc1NC(=O)c1ccc(-c2nc(COc3ccc(C)cc3)c(C)o2)cc1 -54.7%, COc1ccc(OC)c(CCNC(=O)c2cnn(-c3ccc(C)cc3C)c2C2CCN(C(=O)OC(C)(C)C)CC2)c1 -34%, COc1ccc(NC(=O)CSc2oc(-c3cccs3)nc2S(=O)(=O)c2ccccc2)c(OC)c1 -25.9%, Cc1ccc(C(=O)NCc2ccc3c(c2)CCN3C(=O)c2ccc(C)cc2)cc1 -20.9%, Cc1ccc(NC(=O)C2CCCN2S(=O)(=O)c2cccc3nsnc23)cc1Cl (centres undefined) -45.5%, O=C(NCc1ccccc1)C(=O)NCC(c1ccco1)S(=O)(=O)c1ccc(Cl)cc1 (centres undefined) -34.3%, O=C(CSc1nccn1Cc1ccc(F)cc1)Nc1nc2ccccc2s1 -21.3%, CCCCOc1ccc(CNC(=O)c2ccc(NC(=O)N3CCSc4ncccc43)cc2)cc1 -24.2%, N#CCNC(=O)c1ccc(-c2ccnc(Nc3ccc(N4CCOCC4)cc3)n2)cc1 -24.8%, CCCc1ccc(C2Sc3ccccc3NC3=C2C(=O)c2ccccc23)cc1 (centres undefined) -72.4%, CCc1nnc(NC(=O)c2nc(S(=O)(=O)Cc3cccc(C)c3)ncc2Cl)s1 -94.3%, COc1ccc2[nH]cc(CCNC(=O)c3cnn(-c4ccc(C)cc4)c3C3CCN(C(=O)OC(C)(C)C)CC3)c2c1 -37%, Cc1ccc(C)c(N2CCN(C(=O)C3CCN(c4nc(-c5ccc(C(C)C)cc5)no4)CC3)CC2)c1 -94.5%, Cc1ccc(NCc2cccn2-c2nnc(N3CCC(C(=O)NCc4ccc(OC(C)C)cc4)CC3)s2)cc1 -53.3%, COc1ccc(NC(=O)C(=O)NCC(c2cccnc2)N2CCc3ccccc3C2)cc1 (centres undefined) -27.5%, O=C(Nc1cc(Cl)cc(Cl)c1)c1ccc(F)c(S(=O)(=O)N2CCc3ccccc32)c1 -91.7%, CN[C@H]1[C@@H](O)[C@@H]2O[C@@H]3O[C@H](C)CC(=O)[C@]3(O)O[C@@H]2[C@@H](NC)[C@H]1O -0.802%, O=C(COCc1cc(-c2cccs2)on1)N1CCN(c2cccc(Cl)c2)CC1 -13.4%, CCCCN1C(C(=O)c2ccccc2)=C(OC(C)=O)c2ccccc2S1(=O)=O -45.9%, CCN(CC)CCOc1ccc(C(=C(Cl)c2ccccc2)c2ccccc2)cc1 -7.48%, Cc1cc(-c2ccc(S(=O)(=O)Nc3cccc(C)c3C)s2)on1 -41.5%, Cc1ccc(CN2CCCn3nc(C(=O)NCc4ccc(OC(C)C)cc4)cc3C2=O)cc1 -86.8%, CCC1=Nc2cc(C(=O)NC3CCCC3)ccc2Sc2ccc(Cl)cc21 -32.8%

Potency, active:
Cc1ccc(-n2ncc3c(N(C)Cc4ccccc4)ncnc32)cc1 213 nM
